# TSG101-PTAP inh = blocks PTAP/TSG101 interaction to inhibit HIV-1 budding. AID 493005. 340,000 tested, under 10 active. Fluorescence polarization, FITC-PTAP peptide / Tsg101 binding. Potency, µM (top dose mostly 115 µM), without a hit: at the highest dose activity change, negative = inhibition, actives largely listed as inhibitors; active = well fitted inhibition curve with a large enough effect in the main read-out, with a control signal flat, not every such curve was filed as active; inconclusive = small, poorly fitted or top-dose-only effect, or effect the other way, or a change in a side signal; inactive = no such curve, though single readings can be large or run the other way; note: % of control where 0% means no effect
# Target sequence (Q99816 whole entry, looked up): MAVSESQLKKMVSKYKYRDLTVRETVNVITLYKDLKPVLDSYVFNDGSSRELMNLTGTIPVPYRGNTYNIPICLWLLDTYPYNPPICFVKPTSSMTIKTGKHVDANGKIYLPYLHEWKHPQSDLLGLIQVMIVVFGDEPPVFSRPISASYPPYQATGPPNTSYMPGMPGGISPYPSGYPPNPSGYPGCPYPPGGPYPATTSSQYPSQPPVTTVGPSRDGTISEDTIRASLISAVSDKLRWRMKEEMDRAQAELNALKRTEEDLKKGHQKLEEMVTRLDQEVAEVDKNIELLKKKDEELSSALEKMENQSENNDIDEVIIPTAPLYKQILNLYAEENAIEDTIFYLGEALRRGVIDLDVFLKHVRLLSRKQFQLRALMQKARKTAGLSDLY
#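 Compounds were pin-transferred onto Tsg101 binding domain (10 uM final) in HEPES pH 7.5 buffer, then FITC-PTAP peptide was added at 50 nM final. After 20 min at RT, polarization reported peptide displacement across a qHTS concentration series.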
# Abeta rescue = A-beta toxicity reversal in yeast | yeast expressing A-beta42, growth rescue, OD600, 48 h; response scale: 0% DMSO, 100% iron-clioquinol control | Potency, µM (top dose mostly 46.1 µM), usual class: activators | 410,000 compounds, 0.063% hits | AID 1347071; note: nearly all actives have a fitted effect of over 55% in size
#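 Yeast growth medium received pinned compounds, then yeast cells expressing toxic A-beta were added; plates incubated at 30 C for 48 hr. Growth read as absorbance at 600 nm, normalized to DMSO and equimolar FeCl3 plus clioquinol controls.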
# FUS suppressor = FUS proteinopathy suppression in yeast; Potency, µM (top dose mostly 76.6 µM), actives largely listed as activators; 390,000 compounds, 0.24% hits; AID 1347120; S. cerevisiae FUS-expressing, growth rescue, OD600, 24 h;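 note: plate controls were DMSO vehicle for no effect and reference control for full effect; nearly all actives have a fitted effect of over 55% in size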
#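 Galactose (2%) drives FUS expression in yeast precultured in raffinose; seeding density OD 0.005. Test compounds incubated 24hr at 30C and 99% humidity before absorbance at 600 nm was measured.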
# TDP-43 yeast inh = TDP-43 toxicity inhibition in yeast; TDP-43 expressing yeast growth rescue, BacTiter-Glo, 24 h; Potency, µM (series often up to 46.1 µM), inactives show at the top dose growth rescue (activation), usual class: activators; 410,000 compounds, 1.8% hits; AID 652104; note: % of control where 0% means no effect; nearly all actives have a fitted effect of over 50% in size
#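 Yeast cells expressing TDP-43 under galactose induction are exposed to compounds for 24 hr at 30 deg C. BacTiter-Glo luminescence measures growth, so protective compounds score as activators.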
# aSyn yeast inh = rescues yeast growth from alpha-synuclein toxicity; Yeast expressing alpha-synuclein, growth rescue, BacTiter-Glo, 24 h; Potency, µM (doses to about 46.1 µM), without a hit: at the top dose growth rescue (activation), actives largely listed as activators; 370,000 compounds, 0.14% hits; AID 652106; note: % of control where 0% means no effect; nearly all actives have a fitted effect of over 65% in size
#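 Galactose-induced alpha-syn yeast (OD600=0.02, raffinose-pregrown) + pinned cpd, 24 hr, 30 deg C; growth by BacTiter-Glo luminescence. Growth restoration scores as activation.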
# Active calls of the source: *; i = inactive; ? = inconclusive; nt = no result given; ! = not active in a repeat; [ ] = dose if it differs, or a comment. In the library only some 2.1% were active in any assay of this set; here they are far more common. Unless noted, calls come from the whole dose curve; as a rule, active = well fitted curve in the direction sought with a large enough effect; inconclusive = small, poorly fitted or top-dose-only effect, or another doubt; inactive = no such curve, though single readings can be large; an effect the other way counts as inactive or inconclusive. Potency is the fitted concentration of half-maximal effect.
SMILES,TSG101-PTAP inh,Abeta rescue,FUS suppressor,TDP-43 yeast inh,aSyn yeast inh
O=c1[nH][nH]c2c1[C@@H](c1ccc(F)cc1)O[C@H](C1CCCCC1)C2,nt,i,i,14%,-2%
COc1ccc(C(=O)NCc2ccc3c(c2)CCN3C(C)=O)c(OC)c1,nt,i,i,1%,nt
CCCn1c(NC(=O)C2CCN(C(=O)c3ccccc3C)CC2)nc2ccccc21,1%,i,i,?,1%
COc1ccc(-c2csc(C(C)(O)c3ccc(F)c(F)c3)n2)cc1 (centres undefined),nt,i,?,-52%,26%
COC(=O)CCCC(=O)Nc1ccc(Cl)c(Cl)c1,-6%,i,i,10µM*,-4%
Cc1cccc(Nc2nc(Nc3cccc(C)c3)nc(N3CCOCC3)n2)c1,nt,i,i,16µM*,nt
CC(=O)Oc1ccc(-c2csc(Nc3cccc(C)n3)n2)cc1,-2%,i,i,7%,-24%
Cc1c(Cl)cccc1NS(=O)(=O)c1ccc(NS(=O)(=O)c2ccc3c(c2)OCCO3)cc1,nt,i,22µM*,20%,nt
CC(=O)C1=C(c2ccc(Cl)c(Cl)c2)N(C(C)=O)n2c(C)nnc2S1,nt,i,i,?,nt
COc1ccc(-c2nc3sc(CCNC(=O)c4cc(Cl)ccc4OC)c(C)n3n2)cc1,nt,i,?,?,nt
CCCCC1(C)NC(=O)c2c(C)sc(C(=O)OCC)c2N1 (centres undefined),-2%,i,i,20µM*,14%
O=C(c1ccc2c(c1)N(Cc1ccc(Cl)cc1)C(=O)c1ccccc1S2(=O)=O)N1CCCC1,nt,i,32µM*,7%,nt
COc1ccc(CN2CCC(CNC(=O)Nc3ccc(C)c(F)c3)CC2)cc1,nt,nt,i,nt,nt
O=C1C=C(C#Cc2ccccc2)C[C@@H](c2ccc(F)cc2)C1,nt,i,i,18µM*,1%
CCOC(=O)CC(NC(=O)CCc1c(C)nc2c(-c3ccccc3)c(C)nn2c1C)c1ccc(C)cc1 (centres undefined),nt,i,?,8%,nt
Cc1cccc(OCCn2c(NC(=O)c3ccco3)nc3ccccc32)c1,-4%,i,i,16µM*,5%
Cc1cc(Cl)ccc1OCC(=O)Nc1ccccc1N1CCOCC1,-3%,i,i,13µM*,2%
CC(C)(C)c1ccc(/C=N/NC(=S)NCc2ccccc2)cc1,-1%,i,i,7%,0%
c1ccc(CSc2nc3ncccn3n2)cc1,-5%,i,i,16µM*,-9%[1.84 µM]
CC12CCC(O)CC1=CCC1C2CCC2(C)C3=NN=CC3CC12 (centres undefined),-3%,i,i,16µM*,?
O=C(NCc1ccccc1)C1Nc2ccc(OC(F)(F)F)cc2C2C=CCC12 (centres undefined),nt,?,i,22µM*,1%
Cc1ccc2nc(N3CCC(C(=O)O)CC3)nc(-c3ccccc3)c2c1,-9%,i,i,22µM*,12%
Clc1ccc(-c2cc3nc(NCc4cccc(Cl)c4)ccn3n2)cc1,nt,i,i,35µM*,-42%
N/C(=N\OC(=O)c1cccc2ccccc12)c1cccnc1,-6%,i,i,20µM*,-5%
CNc1cccc(-c2ccc(N3CCN(C)CC3)nc2)n1,nt,i,i,8%,-7%
SMILES,TSG101-PTAP inh,Abeta rescue,FUS suppressor,TDP-43 yeast inh,aSyn yeast inh
c1ccc(OCCOc2ccccc2-c2nnco2)cc1,-5%,i,i,0%,-5%
CCN(C(=O)/C=C/c1ccc(OC)cc1)C1CCCCC1,-2%,i,i,18µM*,6%
O=C(CCc1ccccc1)NNC(=S)NC(=O)c1ccc(Cl)cc1,-3%,?,i,14µM*,13µM*
Cc1ccc2cc(C)c3nnc(SCC(=O)c4cccs4)n3c2c1C,0%,i,i,?,1%
CC(C#N)Sc1ncnc2sc3c(c12)CCC3 (centres undefined),-5%,i,i,18%,1%
Cc1ccccc1-c1cc2nc(NCc3ccc4occc4c3)n(C)c(=O)c2s1,nt,i,?,?,?
Nc1ccc2nc(-c3cccc(-c4nc5ccc(N)cc5[nH]4)c3)[nH]c2c1,2%,?,i,14µM*,2%
O=CNc1cc(-c2cccc(O)c2)cn2c(-c3ccc(F)cc3)cnc12,nt,i,i,1%,0%
COc1cccc(COC(=O)c2nn(-c3ccccc3)nc2N)c1,0%,i,i,35µM*!,-4%
Cc1ccc(NC(=O)N2CCc3c(sc4c3CCCC4)C2c2ccccc2)cc1F (centres undefined),nt,i,i,-3%,nt
COCCNC(=O)c1c(C)oc2nc(C)nc(N3CCOCC3)c12,nt,i,i,18%,nt
Cc1ccc(S(=O)(=O)N(CC(=O)N2CCN(c3ccc(F)cc3)CC2)C2CCCCC2)cc1,0%,i,?,20µM*,9%
COc1cc(-c2nc3ccccc3s2)ccc1O,5%,i,i,18%,-10%
COc1ccc(Nc2nnc(SCC3CCCO3)s2)cc1 (centres undefined),-5%,i,i,28µM*,-10%
O=C(c1ccc(N2CCCC2=O)cc1)N1CCN(c2ccc(Cl)cc2)CC1,-3%,i,i,?,9%
COc1ccc(NC(=O)N2c3ccccc3CC2C)cc1OC (centres undefined),-10%,i,i,13µM*,nt
COc1ccc(CNC(=O)C2(CC3CC(c4ccccc4)=NO3)CCN(C(=O)Cc3ccc(F)cc3)CC2)cc1 (centres undefined),0%,i,i,8%,5%
Cc1ccc(C)c(N2CCN(C(=O)c3ccc4nsnc4c3)CC2)c1,-3%,i,i,11µM*,4%
N#Cc1c(-c2ccc(Cl)cc2)nc2n(c1=O)CCCS2,-5%,i,i,11µM*,2%
COc1ccc(O)c(-c2cc(-c3ccccc3[N+](=O)[O-])[nH]n2)c1,-2%,i,i,20%,3%
CC(=O)N1CCc2c(sc3c2c(=O)n(CCc2ccccc2)c(=O)n3Cc2ccc(F)cc2)C1,nt,i,?,16µM*,nt
O=S(=O)(c1ccc(Cl)cc1)N1CCCC1c1nc(-c2ccc(Cl)cc2)no1 (centres undefined),-5%,i,i,-4%,19%

# Screening results: PubChem, National Center for Advancing Translational Sciences (NCATS)
